# A selection: hits, their analogues and other compounds. The true share with any hit is near 1.9%.
# GSIS activator: primary screen for activators of insulin secretion dependent on glucose, INS-1E cells, GLuc reporter luminescence; INS-1E GLuc reporter insulin secretion, 2-3 h; activation, % at 16.6 µM; 0.61% of 370,000 active; AID 743287;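 active means lowest replicate activation of at least 40%, so every replicate reaches that level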;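 further: 0% = median of neutral control wells and 100% = median of IBMX positive control wells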
# dFosB act: enhances mouse delta FosB homodimer DNA binding. P13346. 0.99% of 340,000 active. purified delta FosB, TAMRA-CDK5 oligo fluorescence polarization; percent of positive-control signal above neutral wells. activation, % at 25 µM. AID 493131;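 active means mean activation above about 17%, with every replicate also reaching it, limit read from the data, passing the limit was not always enough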
# Target sequence (P13346 whole entry, looked up): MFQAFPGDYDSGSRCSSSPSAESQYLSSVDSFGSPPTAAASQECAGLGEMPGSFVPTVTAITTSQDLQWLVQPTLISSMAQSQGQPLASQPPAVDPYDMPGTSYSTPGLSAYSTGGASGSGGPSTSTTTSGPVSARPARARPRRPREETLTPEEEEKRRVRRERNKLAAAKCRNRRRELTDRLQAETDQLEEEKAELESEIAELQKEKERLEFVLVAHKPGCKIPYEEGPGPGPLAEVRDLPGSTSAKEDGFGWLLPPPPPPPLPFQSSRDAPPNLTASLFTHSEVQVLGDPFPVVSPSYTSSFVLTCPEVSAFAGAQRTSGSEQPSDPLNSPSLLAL
# Bfl-1 A1 inh: inhibitors of the anti-apoptotic protein A1, read as caspase activation. MEF A1-2A-BIM cells, Caspase-Glo 3/7 luminescence, 3 h; percent of clofoctol response, vehicle zero. caspase activation, % (concentration not given with the values). 0.066% of 330,000 active;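 active means over half of replicate activation scores above 10%, or exactly half above 10 with the replicate mean above 10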
# Vif imaging: inhibitors of HIV Vif | HEK293T cells, Vif self-association by quenched fluorescence, imaging, 24 h | 0.35% of 340,000 active | AID 602346 | inhibition, % at 7.49 µM; in the data active means inhibition above about 50%, passing the limit was not always enough
# Neddyl block: inhibitors of human cullin neddylation; P61081+Q13564; 0.58% of 360,000 active; TR-FRET cullin neddylation, biochemical; inhibition, % at 25 µM; in the data active means inhibition above about 36%
# An asterisk follows results filed as active; i = inactive; . = not tested or not shown.
SMILES,GSIS activator,dFosB act,Bfl-1 A1 inh,Vif imaging,Neddyl block
CC(C)CC(=O)Nc1ccc(C(=O)Cn2nc(C(=O)O)c3ccccc3c2=O)cc1,.,4,0,-8,-14
COc1ccc(C2=NOC(C(=O)NCc3ccccn3)C2)cc1 (stereo unspecified),.,-1,0,3,3
CC(=NNC(=O)c1cc(C)oc1C)c1ccc(Br)s1,1,-1,0,52*,0
COc1ccc(-c2coc3c(C(=O)Nc4cccc(C(C)=O)c4)cccc23)c(C)c1,18,.,.,150*,-4
C[C@@H]1CN([C@@H](C)CO)S(=O)(=O)c2ccc(-c3ccc(F)cc3)cc2O[C@H]1CN(C)S(C)(=O)=O,-5,.,.,.,.
Cc1ccc(NC(=O)/C=C/C(=O)O)c(NC(=O)c2ccccc2)c1,10,0,-1,53*,-7
CCOc1ncccc1C(=O)NC(C)CCc1ccccc1 (stereo unspecified),51*,0,0,-6,-3
CCN(CC)c1ccc(/C=N/NC(=O)Cc2nnc(NC(=O)Nc3ccccc3)s2)cc1,13,25*,1,4,38
CC(=O)Nc1ccc(O)c(-c2nc3ccccc3s2)c1,1,3,-2,-2,i
Cc1cc(C(=O)CCl)c(C)n1CCc1ccc(Cl)cc1,-15,-6,14*,1,5
CN(C)CCNC(=O)/C(=C/c1ccc(-c2ccc(Cl)cc2)o1)NC(=O)c1ccccc1,32,20*,0,2,25
COc1cc(/C=C(\C#N)c2nc(-c3cc4ccccc4oc3=O)cs2)ccc1O,7,-6,1,-3,0
COc1nc(N/N=C/c2ccc(-c3ccccc3[N+](=O)[O-])o2)nc(N2CCOCC2)n1,38,3,0,-4,-4
CC(=O)Nc1ccc2c(c1)C(=O)N(C)C[C@H](C)[C@@H](CN(C)C)O2,11,.,.,.,.
O=C(COC(=O)C1CC1)NC(=O)c1ccccc1,3,-1,0,-8,-4
CCN1CCN(c2ccc(S(=O)(=O)N3CCOCC3)cc2NC(=O)c2cc(Cl)nc3ccccc23)CC1,1,-12,2,.,2
O=C(Nc1cccc2c1C(=O)NC2=O)c1cccc(N2C(=O)CCC2=O)c1,8,10,0,2,22
O=C(C[C@H]1C=C[C@H](NC(=O)C2CCOCC2)[C@@H](CO)O1)Nc1ccc(-c2ccccc2)cc1,-4,.,.,.,.
CCCCNC(=O)c1ccc(Cn2c(=S)[nH]c3c([nH]c4ccc(OC)cc43)c2=O)cc1,.,-8,51*,22,-12
CC(=O)c1cc(-c2ccccc2)n(CC(=O)Nc2cc(C)cc(C)c2)c1C,4,33*,1,-1,-17
COc1ccc2c3c([nH]c2c1)[C@@H](CO)N(C(=O)Nc1ccccc1F)CC31CN(C(=O)C2CC2)C1,-2,.,.,.,.
Cn1c(-c2ccccc2)cc2c3no[n+]([O-])c3ccc21,.,2,1,61*,-16
COc1ccc(C(=O)NCc2oc(-c3ccccc3)cc2C(=O)O)cc1,-12,-5,1,61*,5
Cc1ccc(-n2sc3ccccc3c2=O)cc1,6,-3,-10,2,-5
CN1c2ccc(-c3ccccc3F)cc2[C@H]2[C@H](CCN2C(=O)c2ccccn2)[C@@H]1CO,-33,.,.,.,.
SMILES,GSIS activator,dFosB act,Bfl-1 A1 inh,Vif imaging,Neddyl block
COc1cc2cnc(Cl)nc2cc1OC,61*,-4,0,7,0
Cc1cc(NC(=O)NC2(C(F)(F)F)Oc3ccc(Cl)cc3O2)no1 (stereo unspecified),12,9,0,105*,-19
Cn1c(N)c(C(=O)CSc2nc3ccccc3n2-c2ccccc2)c(=O)n(C)c1=O,63*,-15,-1,1,1
COc1ccc(-c2ccc(SCC(=O)NCc3ccco3)nn2)cc1OC,62*,1,-1,-1,0
CCC(=O)N(C)C[C@@H]1Oc2cc(C#CC(C)C)ccc2S(=O)(=O)N([C@H](C)CO)C[C@H]1C,-5,.,.,.,.
CCCC(=O)N1CCN(c2ccc(NC(=O)c3ccc([N+](=O)[O-])o3)cc2)CC1,-22,-2,.,30,-48
